Screening data (PubChem)
hcDAF-12 act: activates DAF-12 receptor from parasite H. contortus | 370,000 tested, 1.4% active | activation, % at 6.8 µM | HEK293 hcDAF-12 lit1-tk-luc reporter, luminescence; 0% DMSO, 100% Δ7-dafachronic acid;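 active means activation above the mean of all tested compounds plus 3 SD, cut at about 5.5% in these data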;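 further: 100% = response to 3 µM Δ7-dafachronic acid high control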
SMARCA2 act: increases SMARCA2 function in MMTV reporter cells | AID 652017 | 370,000 tested, 1% active | activation, % at 9.1 µM | MG213 cells, MMTV-luciferase reporter, dexamethasone, overnight; in the data active means activation above about 7.8%;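 further: 0% = vehicle wells and 100% = reference activator wells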
DAX1 inh-1: inhibitors of human orphan nuclear receptor DAX1 (NR0B1). P51843. HEK293 Gal4-DAX1 luciferase reporter, luminescence. inhibition, % at 6.75 µM. 340,000 tested, 0.99% active. AID 504766;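 active means inhibition above the mean over all tested compounds plus 3 SD, cut at about 4.2% in these data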;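 further: 0% = DAX1-transfected cells with DMSO and 100% = empty-vector control cells with DMSO; inhibition shows as a rise in luminescence from relieved DAX1 repression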
Target sequence (P51843 207-470 limits assumed): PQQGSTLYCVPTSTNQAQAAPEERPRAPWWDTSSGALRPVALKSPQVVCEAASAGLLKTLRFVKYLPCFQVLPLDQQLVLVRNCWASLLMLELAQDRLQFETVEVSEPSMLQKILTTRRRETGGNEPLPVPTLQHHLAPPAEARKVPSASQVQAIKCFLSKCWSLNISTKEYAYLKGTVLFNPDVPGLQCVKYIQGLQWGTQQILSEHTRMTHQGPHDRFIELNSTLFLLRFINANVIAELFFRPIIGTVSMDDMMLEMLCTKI
ssDAF-12 act: activators of S. stercoralis DAF-12 nuclear receptor | HEK293 ssDAF-12/GRIP1 lit1-tk-luc reporter, luminescence; % of 3 µM dafachronic acid response | activation, % at 6.8 µM | 370,000 tested, 1% active | AID 652126;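 active means activation above the mean over all tested compounds plus 3 SD, cut at about 0.9% in these data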;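 further: 0% = DMSO-only wells and 100% = 3 µM delta7-dafachronic acid wells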
hgDAF12 agonist: agonists of H. glycines DAF-12 nuclear receptor | HEK293 GAL4-hgDAF12 UAS-luciferase reporter, agonist luminescence; normalized to butyrate control | activation, % at 6.8 µM | 370,000 tested, 1.8% active;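 active means activation above a cutoff set at the mean of all screened compounds plus 3 SD, cut at about 10% in these data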;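 further: 0% = DMSO wells and 100% = sodium butyrate wells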
DAX1 inh-2: DAX1 (NR0B1) inhibition, primary screen; inhibition, % at 6.8 µM; AID 652010; HEK293T StAR-luciferase reporter, SF-1/DAX-1 repression relief; 370,000 tested, 1.1% active;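 active means inhibition above the mean over all tested compounds plus 3 SD, cut at about 3.6% in these data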;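 further: 0% = DAX-1 cells with DMSO and 100% = cells lacking DAX-1 with DMSO; higher inhibition means more luminescence from relief of DAX-1 repression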
The depositor's hits bear a star; nt = no result shown. Sampled rows, rich in hits. Any-hit rate of the full collection: about 4.8%.

SMILES	hcDAF-12 act	SMARCA2 act	DAX1 inh-1	ssDAF-12 act	hgDAF12 agonist	DAX1 inh-2
Cc1cccc2sc(N(CCN(C)C)C(=O)c3cc(Cl)sc3Cl)nc12	-1	1	0	-2	3	0
CC(C)c1ccc(C2OCCCO2)cc1	0	-3	-1	-1	-3	0
COc1ccc(CNC(=O)C2CC(c3ccccc3[N+](=O)[O-])=NO2)cc1 (configuration not stated)	1	2	2	-1	2	0
CC[C@H](C)[C@@H](C(=O)N1CCNCC1)n1cc([C@@H](N)CC(C)C)nn1	-1	0	3	-1	2	1
Cc1nn(-c2cccc(Cl)c2)c2nc(-c3ccco3)cc(C(=O)O)c12	0	1	-1	-1	-1	1
COc1ccc(-c2cc(C(F)F)n3ncc(C(=O)N4CCc5ccccc54)c3n2)cc1	-1	-1	-1	-1	-2	0
CC1(C)Cc2nc3[nH]c(=S)[nH]c(=O)c3cc2CO1	0	1	4.8*	-1	1	1
CC(=O)c1cccc(NC(=O)c2cc(-c3ccco3)on2)c1	-1	0	1	-1	4	0
Nc1ccc(S(=O)(=O)Nc2nccs2)cc1	1	1	2	0	5	0
O=C(COC(=O)Cc1ccccc1[N+](=O)[O-])NC1CCCC1	-3	-2	0	-1	-2	0
CCOC(=O)CCc1c(C)nc(SCc2ccc(C(=O)O)cc2)c(C#N)c1C	-1	-2	6.0*	-1	-1	0
CC(C)(C)c1ccc(C#C[C@@H]2C=C[C@H](O)[C@@H](COC(=O)Nc3ccccc3)O2)cc1	5.8*	3	nt	1.9*	5	1
CC(=O)Nc1sc(C)c(C)c1CN1CCN(Cc2ccccc2)CC1	0	-2	-1	-1	0	0
CCN(CC(=O)Nc1c(F)cccc1F)C(=O)c1cc(C)nc2ccccc12	2	1	1	1.0*	0	-1
O=c1oc2ccccc2n1CSc1nc2ccccc2s1	4	5	2	0	11*	3
Cc1cccc2sc(NC(=O)c3ccc(Cl)s3)nc12	2	0	1	1.1*	5	0
Cc1ccc(S(=O)(=O)Oc2cc(N)c3c(n2)CCC3)cc1	-1	-2	0	-1	-1	0
Cc1ccc(S(=O)(=O)N2CCOCC2)cc1C(=O)NC(C)CCc1ccccc1 (configuration not stated)	0	-2	-1	-1	0	0
COc1ccc(Br)cc1S(=O)(=O)NCCN1CCOCC1	-1	0	4.5*	-1	4	1
Cc1ccc(NC(=O)c2c(O)c3ccccc3n(C)c2=O)nc1	6.0*	-5	1	0	5	0
COc1ccc2[nH]c3c(c2c1)CCN[C@]31C(=O)N(C)c2ccc(Br)cc21	4	1	nt	1.1*	-2	-1
O=C(OCC(=O)c1c[nH]c2ccccc12)c1cccc(S(=O)(=O)N2CCCCCC2)c1	1	4	-1	1.1*	1	0
Nc1nc(-c2c[nH]c3ccccc23)cs1	1	4	0	1.8*	2	0
CC1CCN(C(=O)CCCOc2ccc(Cl)cc2)CC1	-1	0	1	1.3*	3	0
CCOC(=O)Nc1ccc2nc(Sc3ccc(Cl)cc3)sc2c1	-2	-2	-3	-2	0	-1
SMILES	hcDAF-12 act	SMARCA2 act	DAX1 inh-1	ssDAF-12 act	hgDAF12 agonist	DAX1 inh-2
Cc1ccc(N2C(=O)[C@@H]3[C@H](C2=O)[C@H]2C=CC=NN2[C@@H]3C(=O)Nc2ccccc2)cc1	3	-1	-2	1.2*	2	0
COc1cc(NC(=O)C/C(C)=N/NC(=O)c2cccc(O)c2)c(OC)cc1Cl	6.1*	3	3	0	12*	1
O=C(NCCc1ccccc1)C1CCCN1C(=O)Nc1ccc(F)cc1 (configuration not stated)	3	-1	5.1*	-1	0	0
Cc1ccc(C(=O)N/N=C/c2cccnc2)cc1Cl	-1	3	-1	1.7*	-1	1
COC(=O)CSc1nc2cc3c(cc2cc1C#N)OCO3	3	6	4.7*	0	12*	3.7*
CCCCn1c(N)c(N(CCOC)C(=O)CSc2ccccc2C)c(=O)[nH]c1=O	-1	-1	5.3*	0	3	0
Cc1ccc(/C=N/N2CCN(Cc3ccccc3)CC2)s1	2	-1	2	-1	3	1
COc1ccccc1CCNC(=O)c1ccc(OC)c(OC2CCN(C(C)C)CC2)c1	0	1	0	-1	2	1
O=C(O)CCCC(=O)Nc1nc2n(n1)C(c1ccc(F)cc1)CC(c1ccc(Cl)cc1)N2 (configuration not stated)	-1	2	1	1.8*	2	0
COc1cccc(NC(=O)CSc2ccccn2)c1	4	5	3	0	13*	1
CCCCn1nc(C(=O)NCC2COc3ccccc3O2)c2ccccc2c1=O (configuration not stated)	0	-4	2	-1	-2	-1
COc1cc(CNCc2cccs2)ccc1OCC(=O)NC(C)(C)C	-2	-1	0	-1	-2	0
COc1ccc(S(=O)(=O)Nc2cccc3c2O[C@H](CN(C)S(=O)(=O)c2ccc(Cl)cc2)[C@H](C)CN([C@H](C)CO)C3=O)cc1	0	1	2	-1	0	-1
COc1cc(OC)cc(C(=O)NCC2CCCN(C(=O)c3csc(C(C)C)n3)C2)c1 (configuration not stated)	-1	-2	1	-2	1	-1
COc1ccc(C(C)=O)cc1CN1C(=O)NC(CC(C)C)C1=O (configuration not stated)	-1	1	4.4*	-2	-2	0
Nc1nc(-c2cccs2)c(CC(=O)O)s1	0	-1	-1	-1	-2	0
Cn1cc(C(=O)N2CCc3ccccc32)cn1	6.5*	1	2	1.2*	5	2
CC(C)c1ccc(NC(=O)Nc2nnc([C@H]3C[C@H](O)[C@@H](CO)O3)s2)cc1	-1	4	nt	-1	1	0
O=C(Nc1cccnc1Cl)c1cc(-c2ccco2)on1	0	3	1	0	13*	2
O=C(Nc1cccnc1Cl)c1cc(-c2ccc(F)cc2)on1	0	0	5.0*	-1	-1	0
Cc1ccc(C(=O)CSc2nnc3ccccn23)c(C)c1	5.7*	2	1	0	11*	4.4*
CCCCCC(=O)OCc1ccc(C2=CC(=O)CC(C)(C)C2=O)cc1	1	-4	1	-1	7	4.2*
